The text below walks through data of PubChem BioAssay (NCI).

Experiment [1] in a line: NCI Yeast Anticancer Drug Screen. Data for the rad50 strain (AID 155).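 Further: 0% = growth of vehicle-only cultures of the same strain.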 The note with it: S. cerevisiae rad50 strain growth inhibition, hits give high values. Put shortly: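 Growth of the mutant yeast was measured after compound exposure and referenced to vehicle-treated cultures.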
A short description of experiment [2]: NCI Yeast Anticancer Drug Screen. Data for the mec2-1 strain (AID 157). The note with it: S. cerevisiae mec2-1 strain, hits give high values. Put shortly: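 Growth inhibition is read against vehicle-treated controls after compound exposure of the mec2-1 yeast strain, which is defective in DNA damage repair or cell cycle control.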
A short description of experiment [3]: NCI Yeast Anticancer Drug Screen. Data for the sgs1 mgt1 strain (AID 161).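 Further: 0% = growth of cultures given vehicle only.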 The note with it: S. cerevisiae sgs1 mgt1 strain, hits give high values. Put shortly:
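This yeast growth screen uses a strain with defined DNA-repair lesions; compound-treated growth is compared with vehicle-treated growth.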

Experiment [4] is described as follows: NCI Yeast Anticancer Drug Screen. Data for the cln2 rad14 strain (AID 165).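 Further: 0% = growth equal to vehicle treated cultures.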 The note with it: S. cerevisiae cln2 rad14 strain, hits give high values. The method, boiled down: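 Growth inhibition, relative to vehicle-treated controls, is the read-out. The test organism is a yeast strain with defined genetic alterations, cln2 rad14.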
Experiment [5] can be described thus: NCI Yeast Anticancer Drug Screen. Data for the bub3 strain (AID 167). The note with it: S. cerevisiae bub3 mutant strain, hits give high values. The method, boiled down: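 Whole-cell yeast assay. The mutant strain was incubated with compounds, and growth inhibition was determined by comparison with vehicle-treated cells.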
Experiment [6] can be described thus: NCI Yeast Anticancer Drug Screen. Data for the mlh1 rad18 strain (AID 175). The note with it: S. cerevisiae mlh1 rad18 strain growth inhibition, hits give high values. The method, boiled down:
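Cells of a genetically altered yeast strain, deficient in DNA damage repair, were treated with compound. Their growth was then compared with that of vehicle-treated cultures to give inhibition.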

[7] abbreviates: at 5.0 µM (retest, dose inferred, filed as 0.5).
The mark [8] stands for this setting: at 50.0 µM (retest, dose inferred, filed as 5.0).

The panel holds about 79,000 compounds, 15% with a hit somewhere; the sample as a whole holds those more often. Values without a mark were called inactive. Calls of active or inactive are those of the source. No stated cut-off is given here; in the data, active means growth inhibition above about 70%; inactive means the rest.

In the case of `COc1ccc(/C=C(\C#N)c2ccccc2)cc1OC`, the growth inhibition is 0% in experiment [1] (setting [7]); 55% in experiment [1] (setting [8]); 86.6% (active) in experiment [1] (at 50.0 µM); -18% in experiment [2] (setting [7]); 29% in experiment [2] (setting [8]); 87.3% (active) in experiment [2] (at 50.0 µM). In addition, the growth inhibition in experiment [3] (setting [7]) is 1%; in experiment [3] (setting [8]), 53%; in experiment [3] (at 50.0 µM), 88.5% (active); in experiment [4] (setting [7]), 30%; in experiment [4] (setting [8]), 34%; in experiment [4] (at 50.0 µM), 54.5%. Also, the growth inhibition in experiment [5] (setting [7]) is 5%; in experiment [5] (setting [8]) it was 66%; in experiment [5] (at 50.0 µM), 84.4% (active); in experiment [6] (setting [7]), -6%; in experiment [6] (setting [8]), 64%; in experiment [6] (at 50.0 µM), 90.2% (active).
Consider `CC1=C(C(=O)Nc2cc(O)ccc2O)C(c2cccc([N+](=O)[O-])c2)C(C(=O)Nc2cc(O)ccc2O)=C(C)N1`, for which the growth inhibition in experiment [1] (setting [7]) was -8%; in experiment [1] (setting [8]), 20%; in experiment [1] (at 50.0 µM) it was 32.3%; in experiment [2] (setting [7]), -23%; in experiment [2] (setting [8]), 6%; in experiment [2] (at 50.0 µM), 25.9%. The growth inhibition in experiment [3] (setting [7]) was -14%; in experiment [3] (setting [8]), 15%; in experiment [3] (at 50.0 µM), 35.9%; in experiment [4] (setting [7]) it was -5%; in experiment [4] (setting [8]), 12%; in experiment [4] (at 50.0 µM), 46.8%. The growth inhibition in experiment [5] (setting [7]) is -7%; in experiment [5] (setting [8]) it was 0%; in experiment [5] (at 50.0 µM) it was 2.35%; in experiment [6] (setting [7]), -9%; in experiment [6] (setting [8]), 20%; in experiment [6] (at 50.0 µM), 36.5%.
Consider `COC1(CO)C(=O)N(C)CC(=O)N1C` (configuration not stated), for which the growth inhibition in experiment [1] (setting [7]) was 1%; in experiment [1] (setting [8]), 99% (active); in experiment [1] (at 50.0 µM), 99.3% (active); in experiment [2] (setting [7]), 10%; in experiment [2] (setting [8]) it was 99% (active); in experiment [2] (at 50.0 µM) it was 99.7% (active). The growth inhibition in experiment [3] (setting [7]) was 5%; in experiment [3] (setting [8]) it was 99% (active); in experiment [3] (at 50.0 µM), 99.3% (active); in experiment [4] (setting [7]) it was -7%; in experiment [4] (setting [8]) it was 20%; in experiment [4] (at 50.0 µM) it was 99.7% (active). Besides, the growth inhibition in experiment [5] (setting [7]) was 0%; in experiment [5] (setting [8]), 99% (active); in experiment [5] (at 50.0 µM) it was 99.5% (active); in experiment [6] (setting [7]), 1%; in experiment [6] (setting [8]), 99% (active); in experiment [6] (at 50.0 µM), 99.3% (active).
With `Cc1cccc(C[P+](c2ccccc2)(c2ccccc2)c2ccccc2)c1`, the growth inhibition in experiment [1] (setting [7]) was 76% (active); in experiment [1] (setting [8]), 97% (active); in experiment [1] (at 50.0 µM), 90.3% (active); in experiment [2] (setting [7]), 67%; in experiment [2] (setting [8]) it was 99% (active); in experiment [2] (at 50.0 µM), 93.1% (active). Also, the growth inhibition in experiment [3] (setting [7]) was 58%; in experiment [3] (setting [8]) it was 99% (active); in experiment [3] (at 50.0 µM), 93.3% (active); in experiment [4] (setting [7]), 32%; in experiment [4] (setting [8]), 98% (active); in experiment [4] (at 50.0 µM), 91.9% (active). The growth inhibition is 71% (active) in experiment [5] (setting [7]); 99% (active) in experiment [5] (setting [8]); 92.2% (active) in experiment [5] (at 50.0 µM); 76% (active) in experiment [6] (setting [7]); 98% (active) in experiment [6] (setting [8]); 90.3% (active) in experiment [6] (at 50.0 µM).
As to `C=C1CC(Cn2ccc(=O)[nH]c2=O)(c2ccc(Cl)cc2)OC1=O` (configuration not stated), the growth inhibition in experiment [1] (setting [7]) was 11%; in experiment [1] (setting [8]) it was 64%; in experiment [1] (at 50.0 µM) it was 47.9%; in experiment [2] (setting [7]) it was -4%; in experiment [2] (setting [8]), 85% (active); in experiment [2] (at 50.0 µM), 49.8%. Besides, the growth inhibition in experiment [3] (setting [7]) is -22%; in experiment [3] (setting [8]), 80% (active); in experiment [3] (at 50.0 µM) it was 70% (active); in experiment [4] (setting [7]), 27%; in experiment [4] (setting [8]), 35%; in experiment [4] (at 50.0 µM) it was 39.5%. Further, the growth inhibition in experiment [5] (setting [7]) was 6%; in experiment [5] (setting [8]), 87% (active); in experiment [5] (at 50.0 µM), 65.8%; in experiment [6] (setting [7]), 19%; in experiment [6] (setting [8]) it was 81% (active); in experiment [6] (at 50.0 µM), 74.1% (active).
For the compound `CC1(C(Cl)(Cl)Cl)C=CC(O)(C#CC2(O)C=CC(C)(C(Cl)(Cl)Cl)C=C2)C=C1` (configuration not stated), the growth inhibition in experiment [1] (setting [7]) is 94% (active); in experiment [1] (setting [8]), 7%; in experiment [1] (at 50.0 µM), 94.5% (active); in experiment [2] (setting [7]), 91% (active); in experiment [2] (setting [8]), 98% (active); in experiment [2] (at 50.0 µM) it was 98.2% (active). In addition, the growth inhibition in experiment [3] (setting [7]) was 81% (active); in experiment [3] (setting [8]), -7%; in experiment [3] (at 50.0 µM), 98.3% (active); in experiment [4] (setting [7]), 87% (active); in experiment [4] (setting [8]), 97% (active); in experiment [4] (at 50.0 µM), 95.7% (active). Further, the growth inhibition in experiment [5] (setting [7]) was 98% (active); in experiment [5] (setting [8]), 97% (active); in experiment [5] (at 50.0 µM), 95.4% (active); in experiment [6] (setting [7]), 93% (active); in experiment [6] (setting [8]) it was 98% (active); in experiment [6] (at 50.0 µM), 97.8% (active).
Take `Cc1c(N)cc(I)cc1[N+](=O)[O-]`: the growth inhibition in experiment [1] (setting [7]) is 2%; in experiment [1] (setting [8]), 12%; in experiment [1] (at 50.0 µM), -4.65%; in experiment [2] (setting [7]), 9%; in experiment [2] (setting [8]), 7%; in experiment [2] (at 50.0 µM) it was 4.2%. For the same compound, the growth inhibition in experiment [3] (setting [7]) is 0%; in experiment [3] (setting [8]), 63%; in experiment [3] (at 50.0 µM), 12.8%; in experiment [4] (setting [7]), 6%; in experiment [4] (setting [8]) it was -11%; in experiment [4] (at 50.0 µM), -32.7%. In addition, the growth inhibition in experiment [5] (setting [7]) was -8%; in experiment [5] (setting [8]) it was 2%; in experiment [5] (at 50.0 µM), 56.8%; in experiment [6] (setting [7]) it was -5%; in experiment [6] (setting [8]), 10%; in experiment [6] (at 50.0 µM), 13.8%.
Take `COc1cnn(-c2ccccc2)c(=O)c1SCc1ccc(Cl)c(Cl)c1`: the growth inhibition in experiment [1] (setting [7]) is -3%; in experiment [1] (setting [8]), 7%; in experiment [1] (at 50.0 µM) it was 42.5%; in experiment [2] (setting [7]), -3%; in experiment [2] (setting [8]), 33%; in experiment [2] (at 50.0 µM), 7.95%. Besides, the growth inhibition is 1% in experiment [3] (setting [7]); 62% in experiment [3] (setting [8]); 71.2% (active) in experiment [3] (at 50.0 µM); -6% in experiment [4] (setting [7]); 23% in experiment [4] (setting [8]); 49.9% in experiment [4] (at 50.0 µM). Also, the growth inhibition in experiment [5] (setting [7]) is 2%; in experiment [5] (setting [8]) it was 51%; in experiment [5] (at 50.0 µM) it was 53%; in experiment [6] (setting [7]), -4%; in experiment [6] (setting [8]), 25%; in experiment [6] (at 50.0 µM), 37.4%.
Turning to `S=C(NCCNC(=S)[S][Sn]([c]1ccccc1)([c]1ccccc1)[c]1ccccc1)[S][Sn]([c]1ccccc1)([c]1ccccc1)[c]1ccccc1`, the growth inhibition in experiment [1] (setting [7]) was 97% (active); in experiment [1] (setting [8]), 93% (active); in experiment [1] (at 50.0 µM) it was 89.8% (active); in experiment [2] (setting [7]), 98% (active); in experiment [2] (setting [8]) it was 96% (active); in experiment [2] (at 50.0 µM), 90.8% (active). Moreover, the growth inhibition in experiment [3] (setting [7]) was 97% (active); in experiment [3] (setting [8]), 94% (active); in experiment [3] (at 50.0 µM) it was 91.5% (active); in experiment [4] (setting [7]) it was 96% (active); in experiment [4] (setting [8]), 93% (active); in experiment [4] (at 50.0 µM), 87.9% (active). Also, the growth inhibition in experiment [5] (setting [7]) is 98% (active); in experiment [5] (setting [8]), 94% (active); in experiment [5] (at 50.0 µM), 90% (active); in experiment [6] (setting [7]) it was 98% (active); in experiment [6] (setting [8]), 91% (active); in experiment [6] (at 50.0 µM), 89.8% (active).
